Potency, IC50 (viability decrease) and outcome data for 29 compounds are collected here from PubChem BioAssay (NCATS).

Test [1] can be described thus: qHTS Screen of the MIPE 4.0 Collection Against Ewings Sarcoma (TC71) (AID 1259253). Note: nearly all actives have a fitted effect of over 40% in size. Note: potency is the fitted concentration of half-maximal effect. The procedure, abridged:
(§1)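 Cells plated in serum-containing RPMI (5% FBS) and treated with compound dilutions for 48 h. Readout luminescent viability; normalization relied on vehicle (no inhibition) and media-only columns (full inhibition).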

Test [2] can be described thus: qHTS Screen of the MIPE 4.0 Collection Against Ewings Sarcoma (TC32) (AID 1259256). Note: nearly all actives have a fitted effect of over 45% in size. Note: potency is the fitted concentration of half-maximal effect. The procedure, abridged: as §1
On the technique in general: In qHTS, concentration-response curves come from the screen itself.

A short description of test [3]: qHTS Screen of the MIPE 4.0 Collection Against Ewings Sarcoma (EW8) (AID 1259255). Note: nearly all actives have a fitted effect of over 35% in size. Note: potency is the fitted concentration of half-maximal effect. The procedure, abridged: as §1
The nature of test [4]: Identifying Small Molecule Inhibitors of Pancreatic Cancer Stem Cells (A278, Adherent) (AID 1259361).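 Note: viability read after 48 h compound exposure; nearly all actives have a fitted effect of over 35% in size.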 The procedure, abridged:
(§2)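 Pre-formed 14-day tumor spheroids or adherent cells dosed and incubated 48 h, 37C, 5% CO2. Viability assessed by CellTiter-Glo.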

Test [5] is described as follows: Identifying Small Molecule Inhibitors of Pancreatic Cancer Stem Cells (A2780, Spheroid) (AID 1259357).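 Note: spheroids pre-formed over 14 days in stem cell medium on hydrogel; compound exposure lasted 48 h before the ATP luminescence read.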 The note with it: Potency: A2780 spheroid viability. The procedure, abridged:
(§3)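 Endpoint: ATP-based luminescence, 48 h drug exposure. Bortezomib at 9.2 uM final as full-kill control; DMSO vehicle as negative control; activity normalized between vehicle and cell-free wells.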

Test [6] can be described thus: Identifying Small Molecule Inhibitors of Pancreatic Cancer Stem Cells (SN12C, Adherent) (AID 1259358).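 Note: cell survival measured after 48 h of compound exposure.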 Note: potency is the fitted concentration of half-maximal effect. The method in brief: as §2
Test [7] can be described thus: Identifying Small Molecule Inhibitors of Pancreatic Cancer Stem Cells (SN12C, Spheroid) (AID 1259360). Note: potency is the fitted concentration of half-maximal effect. The note with it: Potency: SN12C spheroid viability. The method in brief: as §3
Test [8] in a line: P-glycoprotein substrates identified in KB-3-1 adenocarcinoma cell line, qHTS therapeutic library screen (AID 1346986). Note: nearly all actives have a fitted effect of over 60% in size.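 Note: potency is the fitted concentration of half-maximal effect; potency is for cytotoxicity meaning loss of cell viability.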 The procedure, abridged: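 Dose-response cytotoxicity, KB-3-1 vs P-gp-high KB-8-5-11, no colchicine in assay medium. Read: CellTiter-Glo at 72 h.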
Test [9] is described as follows: qHTS assay to identify small molecule inhibitors of chordoma cells - UCH-2 (AID 1259356). Note: series mostly up to about 46 µM.

Inconclusive results are not listed. Calls of active or inactive are those of the source. Calls come from the whole dose curve; as a rule, active = well fitted curve in the direction sought with a large enough effect; inconclusive = small, poorly fitted or top-dose-only effect, or another doubt; inactive = no such curve, though single readings can be large; an effect the other way counts as inactive or inconclusive.

On to `CC[C@H](C)n1cc(C)c2c(C(=O)NCc3c(C)cc(C)[nH]c3=O)cc(-c3ccc(N4CCNCC4)nc3)cc21`, for which the Potency in [1] was 11.8 µM (active); in test [2] it was 18.7 µM (active).

As to `CCN(CC)CCCCNc1nc2cc(Cl)c(Cl)cc2nc1-c1ccc(-c2cccs2)s1`, the Potency in [1] was 23.5 µM (active); in test [3], 23.5 µM (active); in test [2] it was 18.7 µM (active). In test [4], the IC50 (viability decrease) is 23.5 µM (active).

In the case of `CCCCCCCCCCCCCC(=O)N[C@H](CO)[C@H](O)c1ccc([N+](=O)[O-])cc1`, the Potency result in [1], in test [3] and in [5] was “inactive” throughout.

`COc1cccc(OC)c1-c1cc(C(=O)NC2(C(=O)O)C3CC4CC(C3)CC2C4)nn1-c1ccnc2cc(Cl)ccc12` (configuration not stated): the Potency entry in test [1], in test [3], in test [5], in [6], in test [7] and in [8] was “inactive” each time. Also, in [4], the IC50 (viability decrease) is 20.9 µM (active).

Take `COc1nccc(-c2c(-c3ccc(F)cc3)ncn2C2CCNCC2)n1`: the Potency in [1] was 5.9 µM (active); in test [3], 9.35 µM (active); in test [2] it was 16.6 µM (active). Further, the Potency entry in test [8] was “inactive”.

As for `CC(C)n1c(C=C[C@H](O)C[C@H](O)CC(=O)O)c(-c2ccc(F)cc2)c2ccccc21`, the Potency in test [1] was 3.32 µM (active); in [3] it was 9.35 µM (active); in test [2], 2.35 µM (active). Besides, the Potency result in test [7] is “inactive”. For the same compound, the IC50 (viability decrease) in test [4] was 1.05 µM (active).

For the compound `CCC(=O)N1CCN(c2ccc(-n3c(=O)ccc4cnc5ccc(-c6cnc7ccccc7c6)cc5c43)cc2C(F)(F)F)CC1`, the Potency was 0.0296 µM (active) in test [1]; 0.0332 µM (active) in [3]; 0.0105 µM (active) in [2]; 0.0372 µM (active) in [6]; 0.0526 µM (active) in [7]; 0.075 µM (active) in test [8].

As for `Nc1ncnc2c1ncn2[C@@H]1O[C@H](CO)[C@@H](O)[C@@H]1O`, the values for the Potency in test [1] and in test [3] were 6.62 µM (active) and 5.26 µM (active), respectively. Moreover, the Potency entry in [8] is “inactive”.

On to `N#Cc1c(N(CC(=O)O)CC(=O)O)sc(C(=O)O)c1CC(=O)O`, for which the Potency entry in test [1] and in [3] was “inactive” throughout. Further, in test [9], the result was inactive.

For `C[C@]12C=CC(=O)C=C1CC[C@@H]1[C@@H]2[C@@H](O)C[C@@]2(C)[C@@H]1CC[C@]2(O)C(=O)CO`, the Potency result in test [1] and in [2] was “inactive” each time.

As to `CC(C)CN(C[C@H](O)[C@H](Cc1ccccc1)NC(=O)O[C@H]1CCOC1)S(=O)(=O)c1ccc(N)cc1`, the Potency in test [1] and in test [3] was 18.7 µM (active) throughout. Besides, in test [8], the Potency result is “inactive”.

As to `O=C(Nc1ccc(OC(F)(F)F)cc1)c1sccc1NCc1ccnc2ccccc12`, the Potency in [1] was 16.6 µM (active); in [3], 18.7 µM (active); in test [2] it was 18.7 µM (active); in test [7], 23.5 µM (active). Further, the IC50 (viability decrease) in test [4] was 20.9 µM (active).

For `O=C(Nc1cccc2c(=O)cc(-c3nn[nH]n3)oc12)c1ccc(OCCCCc2ccccc2)cc1`, the Potency in [1] and in [2] was 18.7 µM (active) each time.

As for `NS(=O)(=O)c1cc(Cl)c(Cl)c(S(N)(=O)=O)c1`, the Potency result in [1] and in test [3] was “inactive” each time. Moreover, in test [9], the outcome was inactive.

On to `CC1=C(CC(=O)O)c2cc(F)ccc2C1=Cc1ccc(S(C)=O)cc1` (configuration not stated), for which the Potency in test [1] was 1.32 µM (active); in test [2] it was 1.48 µM (active).

As for `O=C(CCCN1CCN(c2ccc(F)cc2)CC1)NC1c2ccccc2CSc2ccccc21` (configuration not stated), the Potency in test [1] and in test [2] was 16.6 µM (active) throughout.

As to `CCOC(=O)[C@H](CCc1ccccc1)N[C@@H](C)C(=O)N1CCCC1C(=O)O` (some centres not stated), the Potency in [1] and in test [2] was 16.6 µM (active) throughout.

As for `O=S(=O)(O)c1ccc2cc(N=Nc3cc(S(=O)(=O)O)c4cccnc4c3O)ccc2c1`, the Potency in test [1] was 14.8 µM (active); in test [2], 16.6 µM (active).

On to `CC(C)N(CCCNC(=O)Nc1ccc(C(C)(C)C)cc1)C[C@H]1O[C@@H](n2cc(Br)c3c(N)ncnc32)[C@H](O)[C@H]1O`, for which the Potency is 18.7 µM (active) in test [1] and 20.9 µM (active) in test [2].

For `CCOC(=O)[C@H]1O[C@H]1C(=O)N[C@@H](CC(C)C)C(=O)NCCC(C)C`, the Potency in [1] is 2.96 µM (active); in test [2], 18.7 µM (active).

Consider `CCCCn1c(=O)n(Cc2ccccc2F)c(=O)c2[nH]c(Cc3ccc(NC(C)=O)cc3)nc21`, for which the Potency in test [1] was 20.9 µM (active). Further, the Potency entry in [2] and in [8] was “inactive” throughout. Besides, in test [4], the IC50 (viability decrease) was 13.2 µM (active).

`CC[C@]1(O)C[C@H]2CN(CCC3=c4ccccc4=N[C]3[C@@](C(=O)OC)(c3cc4c(cc3OC)N(C)[C@H]3[C@@](O)(C(N)=O)[C@H](O)[C@]5(CC)C=CCN6CC[C@]43[C@@H]65)C2)C1`: the Potency in test [1] is 0.0264 µM (active). Moreover, the Potency entry in test [2] was “inactive”.

As to `Cc1cc(CS(=O)(=O)c2ccccc2)cc(OCc2ccc(CN3CCC[C@H]3CO)cc2)c1`, the Potency in test [1] and in test [2] was 20.9 µM (active) throughout.

For `Cc1c(-c2cccc3c(CCCOc4cccc5ccccc45)c(C(=O)O)n(Cc4cccnc4)c23)c(COc2ccc(N3CCN([S+](=O)([O-])N(C)C)CC3)cc2)nn1C`, the figures for the Potency in [1] and in [2] were 20.9 µM (active) and 18.7 µM (active), respectively.

Consider `CC(C)Oc1cc(Nc2nc(N[C@@H](C)c3ccc(F)cn3)ncc2Cl)[nH]n1`, for which the Potency in test [1] is 16.6 µM (active); in test [2], 16.6 µM (active); in test [8], 10.3 µM (active). In [4], the IC50 (viability decrease) was 13.2 µM (active).

Consider `CCOC(=O)N1CCN([N+]([O-])=NOc2cc(ON=[N+]([O-])N3CCN(C(=O)OCC)CC3)c([N+](=O)[O-])cc2[N+](=O)[O-])CC1`, for which the Potency entry in test [1] and in test [8] was “inactive” throughout. The Potency in test [2] is 4.18 µM (active).

For the compound `Cc1cnc(CNC(=O)c2c(=O)c3ccc(N4CCCN(C)CC4)nc3n3c2sc2ccccc23)cn1`, in test [1], the Potency was 7.24 µM (active). In addition, the Potency result in test [2] is “inactive”.

On to `CCC[C@H](N[C@@H](C)C(=O)N1[C@@H]2CCCC[C@H]2C[C@H]1C(=O)O)C(=O)OCC`, for which, in [1], the Potency is 14.8 µM (active). Moreover, the Potency entry in [2] was “inactive”.

Consider `CCc1cccc(CC)c1NC(=O)N1Cc2[nH]nc(NC(=O)c3ccc(N4CCN(C)CC4)cc3)c2C1`, for which the Potency was 4.18 µM (active) in test [1] and 0.526 µM (active) in [2].
